# Reference: PubChem BioAssay AID1704 (The Scripps Research Institute Molecular Screening Center, 2009)
# Some of the results follow. Unmarked numbers belong to inactive results. Activity calls are given as the source filed them.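 The calls were made as follows: active = inhibition above the mean of stimulated solvent-only control wells plus 3 SD (cut at about 22% in these data); inactive = the rest.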
# Assay: CNGC cAMP sensor activity inhibitors, counter-screen for NPY-Y1 potentiator/agonist project, cell-based, HEK293-CNG parental, membrane potential fluorescence, Y1 set (AID 1704);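 also: 0% = isoproterenol-stimulated DMSO wells and 100% = unstimulated DMSO wells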
# Settings: isoproterenol cAMP, at 3.6 µM, active compounds read high
row,SMILES,inhibition
1,CSC1=NP(=S)(SC)N(C)c2nc3n(c21)CCC3 (configuration not stated),3.97%
2,Cc1nn(Cc2ccccc2Cl)c(Cl)c1C(=O)OC(C(=O)NC(N)=O)C(C)C (configuration not stated),43.1% (active)
